# Measurements from ChEMBL document CHEMBL5606460, “ASAP - DENV-2 NS2B-NS3 protease fluorescence single point” (2024).
# Screen size: about 2,000 compounds; about 110 (5.5%) showed an effect of 50% or more. Shown is part of a subset that was picked to be rich in strong results.
# Biological target: Genome polyprotein (dengue virus type 2) (UniProt P29990)
# [1] = Thailand/16681/1984, Concentration 25.0 uM, Number of replicates 1.0
compound,measurement,setting,value
Cc1cc(CO)c2cccc(Cc3cccc(C(=O)Nc4cc(C)[nH]n4)c3)c2n1,inhibition,"Thailand/16681/1984, Concentration 49.95 uM, Number of replicates 2.0, Standard deviation 1.9137700846759278 %",0.711%
same,inhibition,"Thailand/16681/1984, Concentration 99.9 uM, Number of replicates 2.0, Standard deviation 1.69961162141419 %",3.33%
Cc1cc(CO)c2cccc(CC(=O)Nc3cc(C)[nH]n3)c2n1,inhibition,"Thailand/16681/1984, Concentration 49.95 uM, Number of replicates 2.0, Standard deviation 0.6660500187655393 %",4.74%
same,inhibition,"Thailand/16681/1984, Concentration 99.9 uM, Number of replicates 2.0, Standard deviation 2.9944546877986085 %",12.6%
Cc1cc(CO)c2cccc(CC(=O)Nc3cc(C)on3)c2n1,inhibition,"Thailand/16681/1984, Concentration 49.95 uM, Number of replicates 2.0, Standard deviation 0.056769444720657654 %",98.7%
same,inhibition,"Thailand/16681/1984, Concentration 99.9 uM, Number of replicates 2.0, Standard deviation 0.01177144620169866 %",99.4%
Cc1cc(CO)c2cccc(CC(=O)NCc3c(C)noc3C)c2n1,inhibition,"Thailand/16681/1984, Concentration 49.95 uM, Number of replicates 2.0, Standard deviation 0.8979901952671747 %",-6.95%
same,inhibition,"Thailand/16681/1984, Concentration 99.9 uM, Number of replicates 2.0, Standard deviation 0.7380557178102791 %",-7.49%
Cc1cc(CO)c2cccc(Cc3cccc(C(=O)Nc4cc(C)on4)c3)c2n1,inhibition,"Thailand/16681/1984, Concentration 49.95 uM, Number of replicates 2.0, Standard deviation 1.544383261062021 %",29.6%
same,inhibition,"Thailand/16681/1984, Concentration 99.9 uM, Number of replicates 2.0, Standard deviation 16.942938692438737 %",63.9%
Cc1cc(CO)c2cccc(Cc3ccccc3C(=O)Nc3cc(C)on3)c2n1,inhibition,"Thailand/16681/1984, Concentration 49.95 uM, Number of replicates 2.0, Standard deviation 1.5788782649320652 %",8.61%
same,inhibition,"Thailand/16681/1984, Concentration 99.9 uM, Number of replicates 2.0, Standard deviation 0.4297535440018178 %",25.7%
COc1ccc(-c2cc(NC(=O)C3CCN(c4ccc(C=O)cc4)CC3)[nH]n2)cc1,inhibition,[1],0.343%
c1cnc2c(C3CCN(Cc4cscn4)CC3)c[nH]c2c1,inhibition,"Thailand/16681/1984, Concentration 49.5 uM, Number of replicates 2.0, Standard deviation 1.714470745737797 %",-3.42%
same,inhibition,"Thailand/16681/1984, Concentration 99.01 uM, Number of replicates 2.0, Standard deviation 2.482934234636928 %",-3.54%
same,inhibition,"Thailand/16681/1984, Concentration 198.0 uM, Number of replicates 2.0, Standard deviation 1.6201369950511377 %",-3.14%
C[C@@H](Cc1ccc(O)cc1)NC(=O)C1CCN(c2ccc(C=O)cc2)CC1,inhibition,[1],12.7%
Cc1cc(CO)c2cccc(CC(=O)N3CC4(CCCOC4)C3)c2n1,inhibition,"Thailand/16681/1984, Concentration 49.95 uM, Number of replicates 2.0, Standard deviation 0.772673116128399 %",-6.59%
same,inhibition,"Thailand/16681/1984, Concentration 99.9 uM, Number of replicates 2.0, Standard deviation 1.1105448445025274 %",-6.27%
CC(C)(CO)NC(=O)c1cc(Cl)cc(NC(=O)c2cc(-c3ccc(Cl)cc3)n[nH]2)c1,inhibition,"Thailand/16681/1984, Concentration 49.5 uM, Number of replicates 2.0, Standard deviation 0.12694171370832513 %",1.06%
same,inhibition,"Thailand/16681/1984, Concentration 99.01 uM, Number of replicates 2.0, Standard deviation 0.3683389265193805 %",1.45%
same,inhibition,"Thailand/16681/1984, Concentration 198.0 uM, Number of replicates 2.0, Standard deviation 0.21850629000727306 %",2.52%
Cc1cc(CO)c2cccc(C[C@H](NC(=O)C(=O)c3ccco3)C(=O)O)c2n1,inhibition,"Thailand/16681/1984, Concentration 49.95 uM, Number of replicates 2.0, Standard deviation 2.1984135254678594 %",1.13%
same,inhibition,"Thailand/16681/1984, Concentration 99.9 uM, Number of replicates 2.0, Standard deviation 0.8113996635889369 %",5.56%
c1ccc2c(CN3CCC(c4c[nH]c5cccnc45)CC3)n[nH]c2c1,inhibition,"Thailand/16681/1984, Concentration 49.5 uM, Number of replicates 2.0, Standard deviation 0.8795107409501791 %",2.18%
same,inhibition,"Thailand/16681/1984, Concentration 99.01 uM, Number of replicates 2.0, Standard deviation 0.8626664157680123 %",3.05%
same,inhibition,"Thailand/16681/1984, Concentration 198.0 uM, Number of replicates 2.0, Standard deviation 1.2603111418750788 %",5.34%
Cc1cc(CO)c2cccc(C[C@H](NC(=O)C[C@H]3CCCN3)C(=O)O)c2n1,inhibition,"Thailand/16681/1984, Concentration 49.95 uM, Number of replicates 2.0, Standard deviation 0.0013512279632592627 %",3.5%
same,inhibition,"Thailand/16681/1984, Concentration 99.9 uM, Number of replicates 2.0, Standard deviation 1.378906641613337 %",9%
Cc1cnccc1NC(=O)c1cc(C2CCC2)n(C)c1C,inhibition,"Thailand/16681/1984, Concentration 49.5 uM, Number of replicates 2.0, Standard deviation 0.7067686370209446 %",0.618%
same,inhibition,"Thailand/16681/1984, Concentration 99.01 uM, Number of replicates 2.0, Standard deviation 0.7459418989288495 %",1.95%
same,inhibition,"Thailand/16681/1984, Concentration 198.0 uM, Number of replicates 2.0, Standard deviation 0.11875700646175207 %",4.33%
O=C(Nc1ccc2c(c1)CNC2)c1cc(Cl)cc2[nH]c(-c3cc(C4CC4)[nH]n3)nc12,inhibition,"Thailand/16681/1984, Concentration 99.5 uM, Number of replicates 2.0, Standard deviation 0.13306805316732315 %",94.6%
same,inhibition,"Thailand/16681/1984, Concentration 295.6 uM, Number of replicates 2.0, Standard deviation 0.23606011523727233 %",88.6%
N#Cc1cccc(-c2nc3c(C(=O)NCc4cccnc4)cc(Cl)cc3[nH]2)c1,inhibition,"Thailand/16681/1984, Concentration 99.5 uM, Number of replicates 2.0, Standard deviation 2.321247122631555 %",6.57%
same,inhibition,"Thailand/16681/1984, Concentration 295.6 uM, Number of replicates 2.0, Standard deviation 6.98688470817418 %",38.2%
N#Cc1cccc(-c2nc3c(C(=O)Nc4ccncc4)cc(Cl)cc3[nH]2)c1,inhibition,"Thailand/16681/1984, Concentration 99.5 uM, Number of replicates 2.0, Standard deviation 0.8007493235576281 %",6.92%
same,inhibition,"Thailand/16681/1984, Concentration 295.6 uM, Number of replicates 2.0, Standard deviation 3.318711635404566 %",36.2%
CC(C)NC(=O)[C@H](Nc1ccc2c(c1)CNC2)c1cc(Cl)cc2[nH]c(-c3ccccc3)nc12,inhibition,"Thailand/16681/1984, Concentration 99.5 uM, Number of replicates 2.0, Standard deviation 1.6408381783405366 %",91.5%
same,inhibition,"Thailand/16681/1984, Concentration 295.6 uM, Number of replicates 2.0, Standard deviation 0.018514941963441705 %",97.4%
N#Cc1cccc(-c2nc3c(C(=O)Nc4cccnc4)cc(Cl)cc3[nH]2)c1,inhibition,"Thailand/16681/1984, Concentration 99.5 uM, Number of replicates 2.0, Standard deviation 0.04165727071859149 %",7.45%
same,inhibition,"Thailand/16681/1984, Concentration 295.6 uM, Number of replicates 2.0, Standard deviation 4.418006643102565 %",20.3%
CCc1ccc(-c2ccccc2C(=O)Nc2cnn(C)c2)c(F)c1,inhibition,"Thailand/16681/1984, Concentration 49.5 uM, Number of replicates 2.0, Standard deviation 0.8455770066617545 %",-0.985%
same,inhibition,"Thailand/16681/1984, Concentration 99.01 uM, Number of replicates 2.0, Standard deviation 1.2261793384720772 %",-0.538%
same,inhibition,"Thailand/16681/1984, Concentration 198.0 uM, Number of replicates 2.0, Standard deviation 2.01798052784263 %",0.736%
